IL-1B inflam inh: blocks inflammasome-driven IL-1 beta release | activity change, % at 57.5 µM | 360,000 tested, 4.7% active | THP-1 LPS/ATP IL-1B secretion, AlphaLISA, 16 h; active compounds read low; in the data active means activity change below about -50%; inconclusive means mostly about -30% to -49%; further: on the % scale 0 is the no-effect control and ±100 the full control effect
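Secreted IL-1B measured by AlphaLISA bead assay after 16 h compound exposure of THP-1 cells; compounds (final up to 57.5 uM) added 1 h before LPS (250 ng/mL) and ATP (1.25 mM) stimulation; lower signal means less secretion.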
TDP1 cell noCPT: qHTS for Inhibitors of human tyrosyl-DNA phosphodiesterase 1 (TDP1): qHTS in cells in absence of CPT | DT40 Tdp1-/- hTDP1 cells, no CPT, ATP luminescence, 48 h | 420,000 tested, 15% active | Potency, µM (top dose mostly 46.2 µM), without a hit: at the top dose activity change, negative = growth inhibition, actives largely listed as inhibitors | AID 686978, 2013; further: potency means the concentration at half of the fitted maximal effect; on the % scale 0 is the no-effect control and ±100 the full control effect; nearly all actives have a fitted effect of over 55% in size
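Stably hTDP1-transfected Tdp1-null chicken DT40 cells were treated with library compounds minus camptothecin and grown for at least 48 hr at 37 °C, after which cellular ATP was quantified by luminescence.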
TGFb inhibitor: TGF-b pathway inhibition | HepG2 CAGA-GFP TGF-b/SMAD3 reporter, GFP fluorescence, 18 h; TGF-beta stimulated, 500 pg/mL final | Potency, µM (doses to about 46.1 µM), for inactives: at the top dose activity, negative = inhibition, hits mostly inhibitors | 410,000 tested, 1.2% active | AID 588855; further: potency means the concentration at half of the fitted maximal effect; on the % scale 0 is the no-effect control and ±100 the full control effect; nearly all actives have a fitted effect of over 65% in size
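HEPG2 CAGA-GFP reporter cells (1000/well, DMEM with 1% FBS) received compounds, then recombinant TGF-beta at 500 pg/mL final for 18 hours at 37 degrees C. Per-cell GFP summed per well was normalised to unstimulated and stimulated DMSO controls before curve fitting.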
HepG2 tox: HepG2 cytotoxicity, counter-screen for TGF-b inhibitors; 410,000 tested, 0.76% active; Potency, µM (doses to about 46.1 µM), for inactives: at the top dose activity change, negative = cytotoxicity, hits mostly cytotoxic; HepG2 CAGA-GFP viability, ATP luminescence, 18 h; further: potency means the concentration at half of the fitted maximal effect
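CellTiter-Glo luminescence gave cytotoxicity after 18 hours at 37 degrees C. The cells were HepG2 CAGA-GFP in 1% FBS DMEM, stimulated with 500 pg/mL TGF-beta after compound addition. %Activity was normalised to no-cell wells (complete cell-killing) and DMSO (no toxicity), and curves were fitted and classified.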
TDP1 inh: inhibitors of human tyrosyl-DNA phosphodiesterase TDP1 | Q9NUW8 | recombinant TDP1, AlphaScreen DNA substrate cleavage | Potency, µM (highest dose often 130 µM), for the others: at the top dose activity change, negative = inhibition, actives largely listed as inhibitors | 350,000 tested, 0.28% active; further: potency means the concentration at half of the fitted maximal effect; on the % scale 0 is the no-effect control and ±100 the full control effect; nearly all actives have a fitted effect of over 40% in size
Target sequence (Q9NUW8 whole entry, looked up): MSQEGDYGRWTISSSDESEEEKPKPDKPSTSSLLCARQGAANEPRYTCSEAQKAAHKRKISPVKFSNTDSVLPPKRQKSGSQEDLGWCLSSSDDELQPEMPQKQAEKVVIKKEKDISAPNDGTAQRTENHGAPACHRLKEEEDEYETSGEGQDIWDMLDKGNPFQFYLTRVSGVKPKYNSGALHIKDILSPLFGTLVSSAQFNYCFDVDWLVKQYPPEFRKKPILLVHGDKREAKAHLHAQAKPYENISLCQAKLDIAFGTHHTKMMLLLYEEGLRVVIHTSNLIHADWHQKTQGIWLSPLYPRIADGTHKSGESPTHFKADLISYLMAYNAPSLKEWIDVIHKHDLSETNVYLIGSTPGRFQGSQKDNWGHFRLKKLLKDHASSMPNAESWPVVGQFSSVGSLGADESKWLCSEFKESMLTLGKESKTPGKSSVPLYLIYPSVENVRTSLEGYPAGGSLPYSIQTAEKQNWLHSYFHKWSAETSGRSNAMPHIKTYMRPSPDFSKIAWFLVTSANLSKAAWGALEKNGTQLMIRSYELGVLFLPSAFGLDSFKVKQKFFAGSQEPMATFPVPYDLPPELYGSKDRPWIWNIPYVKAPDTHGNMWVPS
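Tdp1 1 nM final; 15 min RT w/ cpd; substrate 15 nM, 5 min; beads 10 ug/ml, 10 min; AlphaScreen read. Neg ctrl: no enzyme.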
DT40 TDP1 CPT: DT40-hTDP1 cell growth loss with CPT | Potency, µM (titrated, usually from 46.2 µM), inactives show at the top dose activity change, negative = growth inhibition, most hits filed as inhibitors | chicken DT40 Tdp1-/-;hTDP1 cells + 20 nM CPT, ATP luminescence, 48 h | 420,000 tested, 12% active; further: potency means the concentration at half of the fitted maximal effect; on the % scale 0 is the no-effect control and ±100 the full control effect; nearly all actives have a fitted effect of over 55% in size
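Chicken DT40 Tdp1-/- cells stably complemented with human TDP1 were seeded at 400 cells/well in medium containing 20 nM camptothecin, exposed to pin-transferred compounds, and grown at 37 °C for at least 48 hr. Viability was read as ATP luminescence.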
Starred values were filed as active, the others as inactive; ? = inconclusive; . = no result shown; [ ] = remark or other dose. Only some compounds are listed: those with a hit (about 18% of all), similar ones and a draw of the others. Unless noted, the call rests on the fitted dose curve; in most records, active means well fitted curve in the direction sought with a large enough effect; inconclusive means small, poorly fitted or top-dose-only effect, or another doubt; inactive means no such curve, though single readings can be large; an effect the other way counts as inactive or inconclusive.

SMILES	IL-1B inflam inh	TDP1 cell noCPT	TGFb inhibitor	HepG2 tox	TDP1 inh	DT40 TDP1 CPT
Cc1ccc(-c2csc(Nc3ccc(C(=O)O)cc3)[n+]2Cc2ccccc2)cc1	-10.7	?	-2.1%	-12.9%	5.4%	-23.8%
O=C(Nc1ccc2c(c1)OCO2)Nc1ccc(F)cc1F	0.0	2.31µM*	3.2%	-19.7%	0.2%	3.66µM*
CC(C)C[C@@H](CC(=O)N[C@@H](CCC(=O)O)CC(=O)O)NC(=O)[C@@H]1CNCC[C@H]1NC(=O)C[C@@H](NC(=O)C[C@H](Cc1ccccc1)NC(=O)[C@@H]1CCCC[C@H]1N)C(C)C	.	.	.	.	6.9%	.
O=C(COc1ccc(Br)cc1)NC1CC1	-16.1	-7.6%	-0.5%	8.3%	3.2%	-22.8%
O=C(O)c1cn(-c2ccc(F)cc2)c2cc(N3CCNCC3)c(F)cc2c1=O	-12.8	16.4µM*	1.6%	8.3%	6.8%[56.1 µM]	?
COc1cccc(CNCCSc2nnnn2C)c1OCc1ccc(Cl)cc1	.	?	17.8µM*	-0.2%	7.1%	20.6µM*
CCc1ccc(NS(=O)(=O)c2ccc(C(=O)N(C)C)s2)cc1	.	14.6µM*	-38.2%	-19.6%	-6.2%	18.4µM*
CCOC(=O)c1c(S(=O)(=O)NCC(=O)Nc2cccc(CC)c2)c(C)n(C)c1C	.	-13.7%	11.2%	9.9%	1.5%	1.0%
Cn1c(SCc2nc3ccccc3c(=O)[nH]2)nc2ccccc21	21.8	-13.4%	?	-20.2%	-2.6%	0.7%
CC(=O)NCCNc1nc(-c2cccnc2)nc2ccccc12	.	-7.1%	.	.	.	-1.5%
CN(C)c1ccc(/C=C/c2cc[n+]([O-])c3ccccc23)cc1	.	-11.3%	-11.6%	-5.0%	.	-19.6%
COc1cccc(C(=O)NCCS(=O)(=O)NCCc2ccccc2)c1	-13.7	?	-0.6%	-18.2%	-4.3%[0.505 µM]	-3.8%
COC(=O)c1ccc(NC(=O)Nc2ccc(F)cc2F)cc1	-53.1*	6.51µM*	4.1%	-11.4%	4.3%	8.2µM*
N#C/C(=C(/O)COC(=O)CCc1ccc(S(=O)(=O)N2CCOCC2)cc1)c1nc2ccccc2[nH]1	43.7	13µM*	-5.1%	-22.0%	11.4%	16.4µM*
CC(=O)c1c(C)nn(CC(=O)NC2CCCN(Cc3ccc(CC(C)C)cc3)C2)c1C (configuration not stated)	-28.3	?	?	-19.4%	2.0%	20.6µM*
COc1ccc(CNC(=O)CSc2nc(-c3ccc(OC)cc3)cc(C(F)(F)F)n2)cc1	.	-16.6%	?	-3.4%	3.2%	-20.1%
Cc1ccc(/C=c2\sc3n(c2=O)CN(c2cccc(Br)c2)CN=3)o1	-50.9*	-19.8%	18.3%	-19.6%	2.1%	-26.3%
O=C(COC(=O)C1CC2C=CC1C2)Nc1ccc([N+](=O)[O-])cc1 (configuration not stated)	-10.3	-28.7%	-9.4%	-7.2%	1.7%	0.9%
CCCCCCOc1ccc(/C=C/C(=O)Nc2sc3c(c2C(=O)OC)CCC3)cc1OC	.	4.11µM*	7.94µM*	-102.1%	-6.6%[12.3 µM]	7.31µM*
O=C(CSc1nc2[nH]ncc2c(=O)n1-c1ccccc1)NCCc1ccccc1	-3.1	?	11.2%	-0.1%	2.3%	-2.0%
O=c1c(-c2cccs2)nc2cnc(Nc3ccccc3)nc2n1C[C@H]1CCCO1	.	-5.7%	.	.	.	-8.3%
COc1ccc(C2CC(=O)C=C3c4ccc(OC)cc4CCC32)cc1 (configuration not stated)	20.0	25.9µM*	-1.3%	-29.8%	.	?
CC(C)C1(C)C(=O)N=C2c3ccccc3C(=O)N21 (configuration not stated)	12.0	-5.2%	-1.4%	0.4%	4.2%	-13.3%
CCOC(=O)c1c(C)[nH]c(C(=O)COC(=O)[C@H](C)N2C(=O)C3CCCCC3C2=O)c1C (some centres not stated)	3.3	25.9µM*	1.2%	8.1%	.	?
Cc1cc2nnc(SCC(=O)NCc3ccco3)n2c2ccccc12	-23.9	4.61µM*	-17.0%	-7.5%	.	4.61µM*
SMILES	IL-1B inflam inh	TDP1 cell noCPT	TGFb inhibitor	HepG2 tox	TDP1 inh	DT40 TDP1 CPT
CCCCC1Cc2[nH]c(=S)[nH]c(=O)c2C(C(C)C)O1 (configuration not stated)	40.4	?	.	.	.	?
COCCNc1nc(-c2c(C)noc2C)nc2ccccc12	.	-16.7%	.	.	.	-22.4%
CCCSc1nc(C)c(-c2csc(C(C#N)=C3CCCC3)n2)cc1C#N	-1.5	-28.1%	3.2%	-34.3%	-5.9%	-17.5%
CNc1snc(C)c1C(=O)OCC(=O)Nc1ccc(C)cc1F	-7.4	10.3µM*	18.4%	-18.8%	-4.7%	?
O=[N+]([O-])c1ccc(COc2cccc(CNc3ccc(F)cc3)c2)cc1	?	13µM*	?	-22.9%	2.6%	25.9µM*
COc1ccc(CCNC(=O)CSc2nnc(Cc3cccn3C)n2C)cc1OC	1.6	-8.5%	-7.2%	0.4%	4.9%	-14.8%
Cc1nc2sc(C(=O)O)c(N)c2c2c1COC(C)(C)C2	27.2	1.4%	-7.1%	5.4%	-8.3%	-5.2%
C=CCn1c(=O)c(CCC(=O)Nc2ccc(N3CCOCC3)cc2)nc2cc(C(F)(F)F)ccc21	0.0	-29.9%	-4.4%	-2.3%	-0.2%	?
COC(=O)CSc1ncnc2scc(-c3ccccc3)c12	1.6	-14.1%	19.7%	30.1%	.	-28.8%
